Assay outcomes from PubChem BioAssay.
DT40 TDP1 no CPT = qHTS for Inhibitors of human tyrosyl-DNA phosphodiesterase 1 (TDP1): qHTS in cells in absence of CPT; DT40 Tdp1-/- hTDP1 cells, no CPT, ATP luminescence, 48 h; Potency, µM (top dose mostly 46.2 µM), inactives show at the top dose activity change, negative = growth inhibition, most hits filed as inhibitors; 420,000 compounds, 15% hits; note: potency is the fitted concentration of half-maximal effect; nearly all actives have a fitted effect of over 55% in size
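Chicken DT40 Tdp1-/- cells stably complemented with human TDP1 were seeded at 400 cells/well with DMSO in place of 20 nM camptothecin. After compound pinning, cells grew at least 48 hr at 37 °C; viability read by CellTiter-Glo luminescence.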
TDP1 cell CPT = growth inhibition of DT40 Tdp1-/-;hTDP1 cells with camptothecin (screen for TDP1 inhibitors) | Potency, µM (top dose mostly 46.2 µM), for the others: at the top dose activity change, negative = growth inhibition, actives largely listed as inhibitors | chicken DT40 Tdp1-/-;hTDP1 cells + 20 nM CPT, ATP luminescence, 48 h | 420,000 compounds, 12% hits; note: potency is the fitted concentration of half-maximal effect; nearly all actives have a fitted effect of over 55% in size
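Cell growth measured by CellTiter-Glo luminescence after a minimum 48 h, 37 C compound exposure with 20 nM CPT in Tdp1-knockout DT40 cells stably expressing hTDP1, seeded 400/well; qHTS titration format.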
IL-1B inflam inh = inhibitors of inflammasome signaling (IL-1 beta secretion) | AID 743279 | THP-1 LPS/ATP IL-1B secretion, AlphaLISA, 16 h; stronger effect = lower value | 360,000 compounds, 4.7% hits | activity change, % at 57.5 µM; in the data active = activity change below about -50%; inconclusive = mostly about -30% to -49%
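THP-1 cells pretreated 1 hr with compounds (up to 57.5 uM final), then stimulated with LPS (250 ng/mL final) plus ATP (1.25 mM final); secreted IL-1B measured by AlphaLISA after 16 hr, decreased signal indicating inhibition.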
HT1080NT lethal = kills 2HG-producing HT-1080-NT fibrosarcoma cells | HT-1080-NT fibrosarcoma viability, CellTiter-Glo ATP luminescence, 48 h | Potency, µM (series often up to 46.1 µM), for inactives: at the highest dose activity, negative = less viability, hits mostly cytotoxic | 360,000 compounds, 1.6% hits;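 note: NT is the 2HG producing partner of a matched IDH1 knockdown line; potency is the fitted concentration of half-maximal effect; 0% = DMSO-treated cells and -100% = media-only wells without cells; nearly all actives have a fitted effect of over 55% in size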
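Luminescent CellTiter-Glo readout after 48 hours of compound exposure at 37 degrees C defined viability of HT-1080-NT cells. Activity was normalized to DMSO wells and cell-free media wells; concentration-response curves were fitted and assigned curve classes.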
HT1080 IDH1KD tx = kills HT-1080 cells with IDH1 knockdown; HT-1080 IDH1 knockdown viability, ATP luminescence, 48 h; Potency, µM (series often up to 46.1 µM), inactives show top-dose activity, negative = toxicity, most hits filed as cytotoxic; 360,000 compounds, 2% hits;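 note: potency is the fitted concentration of half-maximal effect; 0% = DMSO wells and -100% = cell-free medium wells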
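Viability of IDH1-knockdown HT-1080 fibrosarcoma cells was assessed by CellTiter-Glo after 48 h at 37 °C with titrated compound; concentration-effect curves were classified by fit quality and response size.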
uPA generation = inhibitors of cell surface uPA generation | cell surface uPA generation assay, qHTS | Potency, µM (titrated, usually from 38.3 µM), without a hit: at the highest dose activity change, negative = inhibition, usual class: inhibitors | AID 540303 | 330,000 compounds, 0.31% hits; active = well fitted inhibition curve with a large enough effect; inconclusive = small, poorly fitted or top-dose-only effect; inactive = no such curve, though single readings can be large or run the other way; tested in mouse RAW 264.7 cells; note: potency is the fitted concentration of half-maximal effect; nearly all actives have a fitted effect of over 55% in size
* marks the source's active call; other numbers are inactive results; ? = inconclusive; / = no result shown. An excerpt weighted towards active compounds, which were near 19% of everything screened. Unless noted, calls come from the whole dose curve; as a rule, active = well fitted curve in the direction sought with a large enough effect; inconclusive = small, poorly fitted or top-dose-only effect, or another doubt; inactive = no such curve, though single readings can be large; an effect the other way counts as inactive or inconclusive. Unless noted, % is set by controls: 0 for no effect and ±100 for the full control effect.

SMILES | DT40 TDP1 no CPT | TDP1 cell CPT | IL-1B inflam inh | HT1080NT lethal | HT1080 IDH1KD tx | uPA generation
Cc1ccc(Cl)cc1N1CCN(S(=O)(=O)c2cnc[nH]2)CC1 | ? | 21µM* | -3 | 5% | -6% | 8%
Cc1cccc(Cc2c(C)nc3c(-c4ccccc4)c(C)[nH]n3c2=O)c1 | 3.7µM* | 5.8µM* | / | / | / | /
Cc1ccc(Oc2c(C(N)=O)cc([N+](=O)[O-])cc2[N+](=O)[O-])cc1 | 5.2µM* | 5.8µM* | -85* | ? | ? | -17%
Cc1ccc(S(=O)(=O)NCCc2ccccc2)cc1 | -21% | -101% | -17 | -6% | 5% | 2%
CC(C)[C@H](NC(=O)C1CC(=O)N(c2ccc(F)cc2)C1)C(=O)N1CCCCC1 (some centres undefined) | ? | ? | 6 | 14% | 13% | -2%
O=C(Nc1ccc(CN2CCOCC2)cc1)c1ccc(Br)o1 | -16% | 21% | -7 | 7% | -8% | -5%
COc1cc(/C=N/NC(=O)c2ccccc2O)ccc1OCC(=O)Nc1ccccc1 | ? | ? | 14 | -25% | ? | -15%
CCn1c(=O)c2cc(C(=O)Nc3cccc(C(F)(F)F)c3)sc2c2ccccc21 | 9.2µM* | 7.3µM* | / | / | / | /
COc1ccc(Cc2nc3ccc(C(=O)NCc4cc(Br)ccc4OC)cc3o2)cc1 | -25% | ? | / | / | / | /
CN1CCn2cnc(C(=O)Nc3ccc(CNC(=O)OC(C)(C)C)cc3)c2C1=O | ? | ? | -10 | -4% | -2% | /
CCOC(=O)c1c(NC(=O)c2ccc(N3C(=O)[C@@H]4[C@H](C3=O)[C@H]3C=C[C@@H]4C3)cc2)sc2c1CCCC2 | 23µM* | -85% | 27 | 4% | 0% | 12%
CC(=O)OC1C[C@]2(C)[C@@H](CC(O)C3[C@]4(C)CCC(O)C(C)[C@@H]4CC[C@]32C)/C1=C(/CCC=C(C)C)C(=O)O (some centres undefined) | 3% | 10% | / | / | / | /
COc1ccc(S(=O)(=O)c2c(Nc3c(C)cccc3C)sc(C(=O)c3ccc(F)cc3)c2N)cc1 | 5.2µM* | 5.8µM* | / | / | / | /
CCOC(=O)C1CCN(c2ncnc3c2nnn3C)CC1 | -14% | -9% | / | / | / | /
CN(c1cccc(NC(=O)CN(c2ccc(Cl)c(Cl)c2)S(=O)(=O)c2ccccc2)c1)S(C)(=O)=O | 21µM* | ? | 0 | -22% | -29% | -10%
Cc1cccc(CNc2ncncc2-c2ccccc2Cl)c1 | ? | -11% | / | / | / | /
C=CCC[C@H](Cc1ccc(F)cc1)C(=O)OC[C@@H](Cc1c[nH]c2ccccc12)NC(=O)[C@@H](CC=C)CC(=O)NCCO | ? | ? | -17 | ? | ? | 17%
COc1cc(/C=N\Nc2nc(-c3ccc(C)cc3)c(NC(C)=O)s2)ccc1O | -18% | -24% | -62* | -22% | -16% | 1%
O=C(NCCc1nnc2n1CCN(Cc1c(F)cccc1F)CC2)c1ccco1 | -11% | -3% | / | / | / | /
N#Cc1c2ccc(O)cc2n2ccccc12 | 8.2µM* | ? | -52* | -23% | -3% | /
CC(C)C(=O)Nc1cc2c3c(c1)CCN3C(=O)CC2 | 0% | 14% | 6 | 0% | 8% | -8%
COc1ccc(Cc2c(-c3cccc(Br)c3)nc3cc(C)c(Br)c(C)n23)c(C)c1 | -29% | -25% | 31 | -10% | -7% | /
C[C@@H]1CN([C@H](C)CO)C(=O)CCCn2cc(nn2)CO[C@H]1CN(C)C(=O)Nc1cccc(Oc2ccccn2)c1 | -1% | -15% | 13 | 0% | 1% | /
N#CC1(Cc2ccc(Cl)cc2)c2ccccc2C=CN1C(=O)c1ccccc1 (centres undefined) | 18µM* | ? | 20 | 0% | -13% | 4%
CC1(C)CC2/C(CO)=C/C=C/[C@](C)(O)CC[C@]21O (some centres undefined) | -5% | 10% | / | / | / | /
SMILES | DT40 TDP1 no CPT | TDP1 cell CPT | IL-1B inflam inh | HT1080NT lethal | HT1080 IDH1KD tx | uPA generation
NCCNc1ccc([N+](=O)[O-])c(Sc2nc3ccccc3[nH]2)c1 | 16µM* | ? | -6 | 0% | -21% | -4%
COc1ccc(C(=O)NCC(=O)N=Nc2c(O)n(Cc3ccccc3)c3ccccc23)cc1OC | 16µM* | ? | -7 | -10% | -13% | -2%
COc1ccc(NC(=O)[C@@H]2O[C@H](CO)[C@H](O)[C@H](O)[C@H]2O)cc1F | 4% | 8% | 8 | -3% | 5% | /
CC1(C(=O)Nc2ccc3c(c2)OCCO3)CCN1Cc1ccc(-c2ccccn2)cc1 (centres undefined) | ? | ? | -19 | 3% | 5% | /
Cc1ccc(-n2ncc3c(NC4CCCCCC4)ncnc32)cc1 | 18µM* | 13µM* | / | / | / | /
COc1cc(-c2nnc(-c3ccccc3)o2)cc(OC)c1OC | 12µM* | 16µM* | ? | 10% | 20% | -3%
COc1ccc(NC(=O)CN(Cc2ccco2)Cc2ccco2)cc1S(=O)(=O)N1CCCCC1 | ? | 23µM* | -19 | -7% | -1% | -10%
COc1ccc(S(=O)(=O)N2CCN(C(=O)CCNC(=O)c3ccccc3Cl)CC2)cc1 | -24% | -15% | -3 | -4% | 1% | 4%
COc1ccc(C(=O)Nc2ccccc2C(=O)N/N=C/c2ccco2)cc1 | ? | -20% | 19 | 9.2µM* | ? | -18%
Cc1ccnc(NC(=O)C2CCN(S(=O)(=O)c3cccc4nsnc34)CC2)c1 | -7% | -6% | -53* | 1% | 4% | 1%
CNC(=S)N/N=C/c1ccc(C(C)C)cc1 | 7.3µM* | 13µM* | -11 | 2% | ? | -5%
CN1CCN(c2ncnc3c2ncn3[C@H]2CN(Cc3ccc(-c4ccccc4)cc3)C[C@@H](CO)O2)CC1 | ? | ? | -4 | 18µM* | 9.2µM* | /
O=c1/c(=C/c2ccc([N+](=O)[O-])cc2)sc2n1CCCN=2 | 13µM* | 26µM* | ? | -14% | -13% | -13%
CC[C@]12C(=O)N(C)C[C@H]([C@@H]3C(=O)N(C)C(=O)[C@@H]31)N2C(=O)c1ccc(Cl)c(Cl)c1 | -3% | -4% | -1 | 4% | 14% | 18%
CC(=O)N1c2cc3ccccc3cc2N(C(C)=O)c2cc3ccccc3cc21 | -62% | ? | 18 | -1% | 15% | 3%
